In PubChem BioAssay AID725 (NMMLSC, 2007):
Among all 1,300 compounds or so, fewer than 10 were called active. No rule for the calls is given here. A selection follows.

Each molecule was assayed against N-formyl peptide receptor 2 (Homo sapiens) (UniProt P25090) (assay: FPRL1 fluorescent ligand binding inhibitors, primary screen, selectivity assay for FPR ligand SAR project, cell-based, flow cytometry, HTS counterscreen (AID 725)). Conditions: FPRL1-expressing cells, hits give high values, concentration not given here.
Sequence of N-formyl peptide receptor 2 (Homo sapiens) (P25090 whole entry, looked up): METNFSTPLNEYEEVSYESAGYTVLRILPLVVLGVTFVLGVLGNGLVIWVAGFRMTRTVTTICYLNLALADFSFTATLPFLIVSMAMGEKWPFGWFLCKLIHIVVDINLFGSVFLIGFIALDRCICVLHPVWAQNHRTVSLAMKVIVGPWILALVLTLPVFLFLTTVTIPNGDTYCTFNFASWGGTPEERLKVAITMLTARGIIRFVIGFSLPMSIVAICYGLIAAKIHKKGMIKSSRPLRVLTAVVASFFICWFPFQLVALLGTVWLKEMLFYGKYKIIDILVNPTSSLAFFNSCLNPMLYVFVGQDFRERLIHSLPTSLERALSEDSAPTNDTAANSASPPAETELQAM

SMILES	inhibition
CCCCn1c(=O)c2oc3ccccc3c2n(Cc2ccccc2F)c1=O	-2.7% (inactive)
O=C(Oc1ccc2c(=O)c(Oc3ccccc3Br)c(C(F)(F)F)oc2c1)c1cccs1	-1.4% (inactive)
CCOC(=O)c1c(NC(=O)c2ccccc2C(=O)O)sc(C)c1C	-6.4% (inactive)
Cc1ccc(C)c(-c2n[nH]n3c2nc(=O)c2ccccc23)c1	-23.5% (inactive)
Nc1nonc1-c1nc2ccccc2n1CC(=O)Nc1ccccc1Cl	-1.8% (inactive)
Cc1nnc(N2C(=O)C(=O)/C(=C(/O)c3ccccc3)C2c2ccc(Cl)cc2)s1 (configuration not stated)	-5% (inactive)
COC(=O)c1c[nH]n2c(=O)c(C(C)C)c(C)nc12	-13.8% (inactive)
CC(C)n1c(=O)c2oc3ccccc3c2n(Cc2ccccc2F)c1=O	11.7% (inactive)
C=CCOc1ccccc1/C=C1/C(=O)NN(c2ccc(C)c(Cl)c2)C1=O	-5.7% (inactive)
CCOC(=O)c1c(NC(=O)c2ccccc2OCC)sc2c1CCCC2	-11.3% (inactive)
COc1cccc(OC)c1C(=O)Oc1ccc2c(=O)c(Oc3ccc4ccccc4c3)c(C(F)(F)F)oc2c1	4.4% (inactive)
CCC(=O)Oc1ccc2c(C)c(Cc3ccccc3)c(=O)oc2c1C	-5.7% (inactive)
Cc1ccc(F)cc1N1C(=O)CSC1c1ccc(Br)cc1 (configuration not stated)	1.5% (inactive)
COc1ccc(Br)cc1CNC(=O)Cn1c(=O)oc2ccccc21	-20.3% (inactive)
COc1ccccc1NC(=O)CSc1nncn2c1cc1occc12	34.6% (active)
Cc1cccc(C(CC(=O)O)NS(=O)(=O)c2ccc(C)cc2C)c1 (configuration not stated)	-12.7% (inactive)
NC(=O)c1c(NC(=O)C2CC3CCC2C3)sc2c1CCCC2 (configuration not stated)	9% (inactive)
CCOC(=O)C1=C(C)N(c2ccc(C)cc2)C(=O)/C1=C\c1ccccc1OC	-4.9% (inactive)
O=C1C(=O)N(CCCN2CCOCC2)C(c2cccc(Br)c2)/C1=C(\O)c1ccccc1 (configuration not stated)	5.8% (inactive)

SMILES	inhibition
Cc1onc(-c2ccccc2Cl)c1C(=O)NC1CCCCC1	4.7% (inactive)
COc1ccc(-c2c(C)[nH]n3c(=O)c4c(nc23)CCCC4)cc1	-4.2% (inactive)
Cc1ccc(C2/C(=C(\O)c3ccccc3)C(=O)C(=O)N2CCN2CCNCC2)cc1 (configuration not stated)	7.6% (inactive)
COc1ccc(N2C(=O)CSC2c2ccc(C(C)C)cc2)cc1 (configuration not stated)	4.8% (inactive)
COC(=O)c1c(NC(=O)c2cccc(Br)c2)sc(C)c1C	3.3% (inactive)
O=C1C(=O)N(Cc2cccnc2)C(c2cccc(Br)c2)/C1=C(\O)c1ccccc1 (configuration not stated)	4.9% (inactive)
CCOc1cc(C2C(C(=O)c3ccco3)=C(O)C(=O)N2CC2CCCO2)ccc1O (configuration not stated)	0.5% (inactive)
COCCN1C(=O)C(=O)/C(=C(/O)c2ccccc2)C1c1ccc(C(C)C)cc1 (configuration not stated)	3.7% (inactive)
O=C(C1=C(O)C(=O)N(CCN2CCOCC2)C1c1cccnc1)c1cccs1 (configuration not stated)	-0.7% (inactive)
Cc1cccc(C(=O)N(Cc2ccco2)Cc2ccccc2F)c1	14.7% (inactive)
Cc1ccc(N2C(=O)CSC2c2ccc(C(C)(C)C)cc2)cc1F (configuration not stated)	-16.2% (inactive)
COc1ccc(C2/C(=C(/O)c3ccccc3)C(=O)C(=O)N2c2ccc(F)cc2)c(OC)c1 (configuration not stated)	3.6% (inactive)
O=C1C(=O)N(CCCN2CCOCC2)C(c2ccc(Cl)cc2)/C1=C(\O)c1ccccc1 (configuration not stated)	6.2% (inactive)
CCOC(=O)c1c(NC(=O)c2cccc(Cl)c2)sc2c1CCCC2	3.1% (inactive)
CN1C(=O)c2ccccc2C(C(=O)N2CCCC2)C1c1cccs1 (configuration not stated)	-3% (inactive)
CCN(CC)C(=O)c1c(NC(=O)c2ccccc2F)sc2c1CCC(C)C2 (configuration not stated)	2.2% (inactive)
CCOc1ccc(N(C)C(=O)[C@H]2[C@@H]3C[C@@H]4[C@H]2C(=O)O[C@@H]4C3)cc1	19.5% (inactive)
COc1cc(C2C(C(=O)c3cc4ccccc4o3)=C(O)C(=O)N2CCN(C)C)ccc1O (configuration not stated)	-0.3% (inactive)
CCc1ccc(Oc2c(C(F)(F)F)oc3cc(OCC(=O)OC4CCCCC4)ccc3c2=O)cc1	1.4% (inactive)

SMILES	inhibition
Cc1ccc(OC(=O)c2ccc(N3C(=O)c4cccc(N)c4C3=O)cc2)cc1C	-3.5% (inactive)
Cc1ccc(/C(O)=C2\C(=O)C(=O)N(c3nnc(C)s3)C2c2ccc(Cl)cc2)cc1 (configuration not stated)	-9.8% (inactive)
O=C1C(=O)N(CCc2c[nH]c3ccccc23)C(c2cccnc2)/C1=C(/O)c1ccc(Cl)cc1 (configuration not stated)	-0.1% (inactive)
COC(=O)c1c(NC(=O)c2cccc(C)c2)sc2c1CCC(C)C2 (configuration not stated)	-8.1% (inactive)
NC(=O)c1c(NC(=O)C2C3C=CC(C3)C2C(=O)O)sc2c1CCCCC2 (configuration not stated)	7.3% (inactive)
CCOc1ccccc1C(=O)N(Cc1ccc(Cl)cc1)Cc1ccco1	-14.6% (inactive)
CC(c1cccs1)N(Cc1ccco1)C(=S)Nc1ccccc1Cl (configuration not stated)	10.4% (inactive)
COc1ccc(OC)c(C(=O)CC2(O)C(=O)N(C)c3ccccc32)c1 (configuration not stated)	1.1% (inactive)
CCc1c(C)nc2c(-c3ccc(OC)c(OC)c3)c(C)[nH]n2c1=O	-1.3% (inactive)
CN1C(=O)c2ccccc2C(C(=O)N2CCCCC2)C1c1cccs1 (configuration not stated)	-3.9% (inactive)
CCN(C(=O)c1noc2c1CC(C)CC2)c1cccc(C)c1 (configuration not stated)	-9.6% (inactive)
O=C(O)CCN1C(=O)C(=O)/C(=C(/O)c2ccccc2)C1c1ccc(Br)cc1 (configuration not stated)	-4.1% (inactive)
Cc1cc(C)cc(N2C(=O)CSC2c2c(F)cccc2Cl)c1 (configuration not stated)	-8.8% (inactive)
CCn1c2c(c(=O)n3ncc(C(=O)O)c13)CN(Cc1ccccc1)CC2	9.1% (inactive)
O=c1c(-c2ccc(Cl)cc2)c(C(F)(F)F)oc2c(CN3CCCCC3)c(O)ccc12	2.2% (inactive)
CCOc1ccc(/C(O)=C2\C(=O)C(=O)N(c3nnc(C)s3)C2c2ccc(Br)cc2)cc1 (configuration not stated)	1.9% (inactive)
COc1cc(C)nc(N(CCC(C)C)S(=O)(=O)c2ccc(C)cc2)n1	-7.7% (inactive)
CCOC(=O)c1cc(C(C)C)sc1NC(=O)CCCC(=O)O	-4.7% (inactive)
COc1ccc(Br)cc1CNC(=O)Cn1ncc2ccccc21	-17.2% (inactive)
